Compound activity from PubChem.
In the library only some 3.1% were active in any assay of this set; here they are far more common.
PriA SSB inh: inhibitors of Klebsiella pneumoniae PriA binding to SSB C-terminal tail, primary screen, biochemical, AlphaScreen; inhibition, % at 33 µM; PriA–SSB C-terminal tail interaction (Klebsiella pneumoniae); 430,000 tested, 0.6% active; AID 1272365, 2023; AlphaScreen SSBct-PriA binding, biotinylated peptide; in the data active = inhibition mostly above about 37%, no sharp cut-off; inactive = mostly below about 20%
Anthrax LF prot: Bacillus anthracis LF protease inhibitors, primary screen, biochemical, multiplex microsphere, MLPCN library; Lethal factor (Bacillus anthracis), P15917; multiplex microsphere protease cleavage assay; inhibition, % at 10 µM; 360,000 tested, 0.12% active; AID 588501, 2011
BoNT A protease: BoNT/A light chain protease inhibitors, primary screen, biochemical, flow cytometry, MLPCN library. Botulinum neurotoxin type A light chain protease (Clostridium botulinum A str. ATCC 3502). multiplex microsphere protease substrate cleavage. inhibition, % at 10 µM. 360,000 tested, 0.17% active. AID 588499, 2011
BoNT-F LC inh: BoNT/F light chain protease inhibitors, primary screen, biochemical, flow cytometry, MLPCN library; Multiplex microsphere protease cleavage assay; AID 588497, 2011; inhibition, % at 10 µM; 360,000 tested, 0.22% active; in the data active = inhibition above about 35%, passing the limit was not always enough; inconclusive = no clear call, values can overlap the other calls
Bead autofluor: compound fluorescence in toxin protease inhibitor counterscreen | compound autofluorescence counterscreen, microsphere flow cytometry; stronger effect = higher value | fluorescence intensity (no concentration beside the values) | 360,000 tested, 3.1% active | AID 624483; in the data active = fluorescence intensity above about 16000; inconclusive = no clear call, values can overlap the other calls
Each line names hits and unclear results; the compound was inactive in the other large screens; ! = not active in a repeat. Rule as the data show it, unless noted: active = inhibition above about 30%; inconclusive = no clear call, values can overlap the other calls; inactive = below that.

COC(=O)c1ccc(C(=O)OC)c(NS(C)(=O)=O)c1	Bead autofluor 23033
COc1cc(C2C3=C(CC(C)(C)CC3=O)Nc3c2c(=O)[nH]c(=O)n3Cc2ccccc2)ccc1O (stereo unspecified)	none
CN(C)c1ccc(NC2=C(Cl)C(=O)c3ccccc3C2=O)cc1	PriA SSB inh 63.6
O=C(/C=N/O)Nc1ccccc1C(=O)O	Bead autofluor 22836 (no result: PriA SSB inh)
CCc1ccc(C2C3=C(CC(C)(C)CC3=O)Nc3c2c(=O)[nH]c2nc(C)nn32)cc1 (stereo unspecified)	BoNT A protease inconclusive, Bead autofluor 21959
COc1ccc(C2C(=O)N(CCc3ccccc3)CC(=O)N2C2CCCC2)cc1 (stereo unspecified)	Bead autofluor 23925
C/C(=N/OC(=O)Nc1cccc(Cl)c1)C(=O)c1ccc(Br)cc1	none (no result: Anthrax LF prot, BoNT A protease, BoNT-F LC inh, Bead autofluor)
CNC(=S)N1CCc2sccc2C1C (stereo unspecified)	none
Cc1ccnc2c1ccc1ccccc12	none
O=C(NN1CCOCC1)c1ccc(Br)cc1	none
O=C(Nc1ccc2oc(-c3ccccc3)nc2c1)c1cc(-n2cnnc2)ccc1Cl	none
O=C(CCCS(=O)(=O)c1ccc(F)cc1)Nc1nc(-c2cc([N+](=O)[O-])cs2)cs1	none (no result: Anthrax LF prot, BoNT A protease, BoNT-F LC inh, Bead autofluor)
CCN(CC)CCN(C(=O)c1ccc2ncsc2c1)c1nc2cc3c(cc2s1)OCO3	none
CC1CC(C)CN(c2ccc(-n3cnnn3)cc2[N+](=O)[O-])C1 (stereo unspecified)	none
CCCn1c(=O)c(F)cn(Cc2ccc(OC)c([N+](=O)[O-])c2)c1=O	Bead autofluor 21734
COc1ccc(S(=O)(=O)N2CCCc3cc(NS(=O)(=O)Cc4cccc(C)c4)ccc32)cc1	none (no result: Anthrax LF prot, BoNT A protease, BoNT-F LC inh, Bead autofluor)
N#CC1=C(N)Oc2n[nH]c(-c3ccccc3)c2C1c1ccsc1 (stereo unspecified)	none (no result: Anthrax LF prot, BoNT A protease, BoNT-F LC inh, Bead autofluor)
Cc1ccc(NC(=O)CS(=O)(=O)c2cn(C)c3ccccc23)c(C)c1	PriA SSB inh 104
Clc1ccc(CSc2nnc(-c3ccncc3)s2)cc1	none
CC1CC(=O)N(CC(=O)Nc2cccc(F)c2)c2ccccc2S1 (stereo unspecified)	none (no result: Anthrax LF prot, BoNT A protease, BoNT-F LC inh, Bead autofluor)
CCOc1ccccc1C(=O)OCC(=O)Nc1ncc(C(F)(F)F)cc1Cl	Bead autofluor 21522
COc1cc(CC(=O)Nc2ccc(S(=O)(=O)N(C)C)cc2)cc(OC)c1OC	Bead autofluor 23513
Cc1cc(S(=O)(=O)Nc2cc(C)c(O)c(C)c2)c(C)s1	Bead autofluor 16803
CN1CCN(CCNC(=O)Nc2ccc(Cl)cc2)CC1	BoNT-F LC inh inconclusive
Cc1ccc(S(=O)(=O)NCCC(=O)NC2CCCC2)cc1	BoNT A protease inconclusive, Bead autofluor 20213
O=C(Nc1ccc2c(c1)OCO2)c1c[nH]c(=O)n(-c2ccc(F)cc2)c1=O	PriA SSB inh 38.0!
CCC(CC)NC(=O)c1ccc2c(c1)OCCO2	Bead autofluor 23941
O=S(=O)(NCCn1nc(-c2ccncc2)c2c1CCCC2)c1cccs1	none (no result: Anthrax LF prot, BoNT A protease, BoNT-F LC inh, Bead autofluor)
CCOc1ccc(C(CCc2ccccc2)NC(=O)c2ccccc2)cc1OCC (stereo unspecified)	BoNT A protease inconclusive, Bead autofluor 21649
COc1ccccc1NS(=O)(=O)c1ccc(C(=O)NCC(c2ccccc2OC)N2CCCC2)cc1 (stereo unspecified)	none
Cc1cc(N2CCC(NC(=O)c3ccccn3)CC2)n[nH]1	none (no result: Anthrax LF prot, BoNT A protease, BoNT-F LC inh, Bead autofluor)
COc1ccc(C2C(C(=O)N3CCN(C)CC3)c3cc(OC)c(OC)cc3C(=O)N2C)cc1 (stereo unspecified)	none
CCN1CCN(C(=O)C2c3cc(OC)c(OC)cc3C(=O)N(C)C2c2ccc(SC)cc2)CC1 (stereo unspecified)	BoNT A protease inconclusive, Bead autofluor 22280
Cc1nn(CCC(=O)NNC(=S)Nc2ccccc2)c(C)c1Br	none
Cc1[nH]c(=O)[nH]c(=O)c1S(=O)(=O)NCC12CC3CC(CC(C3)C1)C2	BoNT A protease inconclusive, Bead autofluor 21375
CCCn1c(SCC(=O)Nc2ccccc2N2CCOCC2)nc2c1c(=O)n(C)c(=O)n2C	BoNT-F LC inh inconclusive
CN(CC(=O)NC1CC(O)C(CO)C1)S(C)(=O)=O (stereo unspecified)	none (no result: Anthrax LF prot, BoNT A protease, BoNT-F LC inh, Bead autofluor)
COc1cccc(OC)c1C(=O)N1CCN(c2c(Cc3ccccc3)c(C)nc3ncnn23)CC1	Bead autofluor 26771
O=C1CC(N2CCN(c3cccc(C(F)(F)F)c3)CC2)C(=O)N1c1ccc(F)cc1 (stereo unspecified)	Bead autofluor 22486
O=C(CCCOc1ccccc1)Nc1nccs1	Anthrax LF prot inconclusive, BoNT A protease inconclusive, Bead autofluor inconclusive
O=S(=O)(Cc1cc(F)ccc1F)N1CCCSC[C@@H]1CN1CCOCC1	none (no result: Anthrax LF prot, BoNT A protease, BoNT-F LC inh, Bead autofluor)
O=C(CN1C(=O)CC(c2ccco2)Sc2ccccc21)NCC1CCCO1 (stereo unspecified)	BoNT A protease inconclusive, Bead autofluor 23515
N#Cc1c(N2CCCC(O)C2)nc(N)c2c(N)nc3c(c12)CC(=O)N3C12CC3CC(CC(C3)C1)C2 (stereo unspecified)	PriA SSB inh 63
Cc1cc(CC(C)C)n(-c2nc3ccccc3c(=O)n2OCC(N)=O)n1	BoNT-F LC inh inconclusive
CN(C)CC1CSCCCN1C(=O)c1cccc(C(F)(F)F)c1 (stereo unspecified)	none (no result: Anthrax LF prot, BoNT A protease, BoNT-F LC inh, Bead autofluor)
Cc1ccc(C)c(S(=O)(=O)N2CCN(C(=O)c3ccc4ccccc4n3)CC2)c1	none
CC(=O)NNC(=O)c1ccncc1	none
O=C(NCCn1ncc2c(=O)n(Cc3ccc([N+](=O)[O-])cc3)cnc21)c1cccc(C(F)(F)F)c1	none (no result: Anthrax LF prot, BoNT A protease, BoNT-F LC inh, Bead autofluor)
Cc1cc(C)n(-c2nc3ccccc3c(=O)n2OCC(N)=O)n1	Bead autofluor 21858
C=CCn1c(=NC(=O)c2ccc(S(=O)(=O)N3CCCc4ccccc43)cc2)sc2cc(S(N)(=O)=O)ccc21	Anthrax LF prot 37.2
Cc1ccc(-c2nc3cc(N)ccc3o2)cc1	Bead autofluor 23399
CCOc1nc(-c2ccccc2Cl)ccc1C#N	Bead autofluor 20479
O=C(CSc1nnnn1C1CCCCC1)N1c2ccccc2Sc2ccccc21	BoNT A protease inconclusive, Bead autofluor 19588
CCc1c(C)nc2ncnn2c1N1CCCC(C(=O)NCc2ccc3c(c2)OCO3)C1 (stereo unspecified)	Bead autofluor 22326
O=C(CSCc1ccccc1Cl)Nc1ccc2c(c1)OCCO2	BoNT A protease inconclusive, Bead autofluor 20949
CC(C)(C)NC(=S)NCc1cccnc1	Bead autofluor 23776
COc1ccc(S(=O)(=O)Nc2c(C(=O)O)[nH]c3ccc(OC)cc23)c(OC)c1	PriA SSB inh 106.4
Cc1cc(N2CCN(c3cccc(C(F)(F)F)c3)CC2)n2ncnc2n1	none
COc1ccc(OC)c(-c2cc(C(=O)NCC#CCOc3ccc4c(c3)OCO4)n(C)n2)c1	PriA SSB inh 53.0 (no result: Anthrax LF prot, BoNT A protease, BoNT-F LC inh, Bead autofluor)
Fc1ccc(OCc2nc(-c3ccncc3)n[nH]2)cc1	none
O=[N+]([O-])c1cccnc1Sc1ncccc1O	none (no result: Anthrax LF prot, BoNT A protease, BoNT-F LC inh, Bead autofluor)
O=C(CSc1nc(C2CC2)nc2ccccc12)N1c2ccccc2Sc2ccccc21	Bead autofluor 22153
O=C(N/N=C/c1cccc2cccnc12)c1ccccc1O	PriA SSB inh active
O=S(=O)(Cc1ccccc1)N1CCN(C/C=C/c2ccccc2)CC1	Bead autofluor 25473
